From PubChem BioAssay come the findings set out here.

Several values for one entry are separate records, joined by “and”; a condition that tells them apart may be missing. Identical values can stand only once. Activity calls are given as the source filed them.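 Rule for the calls, unless noted: active = inhibition at or above 50% relative to wild type and mutant plate controls; inactive = inhibition below 50%.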 Residues, ends and D or L forms follow the SMILES beside them.

A short description of assay [1]: inhibitors of TNFa-induced NFkB p65 translocation, primary screen, imaging, HUVEC, MLSMR starter and 10KST1 sets (AID 438;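 active = inhibition above 20% together with a positive visual image hit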;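 note: compound added about 3h40 before a 20 min TNFalpha stimulation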;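 for inhibition: signal is the nuclear over cytoplasmic p65 intensity ratio per well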). Particulars: HUVEC TNFa-induced p65 nuclear translocation; cell count: measured here: nuclei count (cytotoxicity indicator), at 2.08 µM unless noted; inhibition: at 2 µM, stronger effect = higher value unless noted.
Assay [2] in a line: inhibitors of mutant huntingtin aggregation, primary screen, imaging, exon1htt(103Q)mCFP cells, high-content imaging (AID 483;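 active = visual image review flags a hit and inhibition of aggregation exceeds 20%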;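 note: compound exposure lasted 3 days before fixation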;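 for nuclei count: percent of the per-plate median nuclei count of sample wells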). Particulars: exon1htt(103Q)mCFP cell line, aggregate imaging, at 2 µM; inhibition of aggregation: stronger effect = higher value; nuclei count: measured here: cell count, toxicity.
A short description of assay [3]: inhibitors of E-selectin induction by TNFa, primary screen, imaging, HUVEC, immunofluorescence, MLSMR starter and 10KST1 sets (AID 487;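 active = visually confirmed hit in the image check and inhibition above 20%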;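 for inhibition: signal is fraction of cell area covered by stained E-selectin grains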;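 for nuclei count: 100% = median nuclei count of all wells on the same plate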). The settings on record: HUVEC TNFalpha-induced E-selectin immunofluorescence imaging, at 2 µM; inhibition: stronger effect = higher value; nuclei count: measured here: cell number, toxicity.
Assay [4] is described as follows: DUSP6 inhibitors restoring Erk phosphorylation by chemical complementation, primary imaging in DUSP6-transfected HeLa (AID 609;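 active = compounds giving at least 50% inhibition in the cell-based MKP-3 phosphatase rescue imaging test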;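 for inhibition: phospho-Erk level distribution per well compared with pooled transfected vehicle control wells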). The settings on record: HeLa MKP-3 transfected, phospho-Erk imaging KS statistic, at 10 µM.
Assay [5] has as its target Dual specificity protein phosphatase 6 (Homo sapiens) (UniProt Q16828). The assay is described as above. Particulars: HeLa MKP-3 transfected, phospho-Erk imaging KS statistic, at 10 µM, stronger effect = higher value.
Assay [6] has as its target Voltage-gated potassium channel subunit beta-2 (Rattus norvegicus) (UniProt P62483). The assay is described as follows: KvBeta enzyme negative modulators, primary screen, biochemical, NADPH fluorescence (AID 622;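 active = fluorescence slope higher than the sample average by over 3 SD, cut at about -0.22 in these data, passing the limit was not always enough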;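 note: slope of raw intensity against log time taken from 70 to 1610 s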). Particulars: recombinant KvBeta, 4-cyanobenzaldehyde reduction, at 10 µM, stronger effect = higher value.
For assay [7] the target is unchanged. In words: KvBeta positive modulators, primary screen, biochemical, NADPH fluorescence (AID 623;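 active = NADPH fluorescence slope more negative than the mean of all samples by about 3 SD, 99.7% confidence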;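 note: fluorescence intensity change per second fitted from 20 to 320 s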). The settings on record: Recombinant KvBeta, NADPH fluorescence decrease slope, 10 min; at 10 µM; stronger effect = lower value.
Assay [8] deals with Alpha-2C adrenergic receptor (Homo sapiens) (UniProt P18825). The assay is described as follows: modulators of alpha2C/GIRK thallium flux, primary screen, cell-based, HEK293 alpha2C/GIRK1/2 (AID 624;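 active = fluorescence slope after compound addition differing from the mean of all screened samples at 99.7% confidence, in either direction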;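 note: slope of fluorescence ratio to pre-addition baseline per second over 15 to 24 s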). The settings on record: thallium flux BTC fluorescence, at 10 µM, actives lie on both sides.
Assay [9] in a line: inhibitors of larval lipid processing in zebrafish, primary screen, whole organism, PED6 fluorescence, gall bladder and intestine (AID 686;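 active = a full or partial loss of lipid-probe fluorescence in the fish gall bladder, intestine or both, judged by eye; inactive = no fluorescence loss, or compound toxic to the fish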;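 note: larvae 5 to 7 days old with five fish per well; signal comes from phospholipase A2 cleavage of quenched PED6 carried via bile; overnight exposure to compound and PED6 before scoring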). Particulars: Zebrafish larvae PED6 lipid processing, fluorescence scoring.
The nature of assay [10]: inhibitors of Chlamydomonas gravitaxis, primary screen, whole organism, Chlamydomonas reinhardtii, WT vs cilia-less mutant, absorbance, 96-well (AID 463189).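 Note: 0% = wild type cc124 cells in DMSO and 100% = ciliumless bld1 mutant cells.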 Particulars: OD600 absorbance, 2 days, at 10 µM, stronger effect = higher value.
Assay [11] in a line: inhibitors of Sendai virus-induced IRF3 signaling, primary screen, TLR/RLR signaling modifier project, cell-based, Sendai virus stimulus, luciferase, 10K MLSCN set (AID 602276;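 active = inhibition at or above 50% at 10 µM; inactive = inhibition below 50%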;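 note: firefly luciferase from ISG56 promoter only with Renilla not read in this screen; 0% = Sendai virus plus DMSO and 100% = medium plus DMSO without virus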). The settings on record: HEK293 RL24 IRF3 luciferase reporter, at 10 µM, stronger effect = higher value. (In a reporter assay the amount or activity of a reporter protein is the signal.)
The nature of assay [12]: inhibitors of poly I:C-induced TLR3 signaling, primary screen, cell-based, poly I:C stimulus, luciferase, 10K MLSCN set (AID 602277;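 active = inhibition of the reporter signal at or above 50%; inactive = inhibition below 50%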). The settings on record: HEK293-TLR3 RL24 IRF3 luciferase reporter, at 10 µM, stronger effect = higher value.
[13] abbreviates: measured here: cell density z-score.
The mark [14] stands for this setting: measured here: nuclear c-Myc green intensity z-score.
The mark [15] stands for this setting: measured here: nuclear pErk red intensity z-score, stronger effect = higher value.
The mark [16] stands for this setting: measured here: cell density z-score, cells stimulated with TPA for 15 min.
[17] abbreviates: measured here: nuclear c-Myc green intensity z-score, cells stimulated with TPA for 15 min.
The mark [18] stands for this setting: measured here: nuclear pErk red intensity z-score, stronger effect = higher value, cells stimulated with TPA for 15 min.

Sequence of Voltage-gated potassium channel subunit beta-2 (Rattus norvegicus) (P62483 whole entry, looked up): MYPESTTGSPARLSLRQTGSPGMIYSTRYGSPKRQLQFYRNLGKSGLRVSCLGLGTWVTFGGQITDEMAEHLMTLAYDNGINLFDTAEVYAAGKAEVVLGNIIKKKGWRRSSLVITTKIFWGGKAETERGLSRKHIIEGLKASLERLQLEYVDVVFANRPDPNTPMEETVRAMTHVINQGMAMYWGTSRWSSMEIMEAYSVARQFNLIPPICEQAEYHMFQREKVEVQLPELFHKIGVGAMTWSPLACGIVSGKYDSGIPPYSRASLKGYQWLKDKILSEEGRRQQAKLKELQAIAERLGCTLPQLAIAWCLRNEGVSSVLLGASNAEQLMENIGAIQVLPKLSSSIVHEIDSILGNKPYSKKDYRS
Sequence of Alpha-2C adrenergic receptor (Homo sapiens) (P18825 whole entry, looked up): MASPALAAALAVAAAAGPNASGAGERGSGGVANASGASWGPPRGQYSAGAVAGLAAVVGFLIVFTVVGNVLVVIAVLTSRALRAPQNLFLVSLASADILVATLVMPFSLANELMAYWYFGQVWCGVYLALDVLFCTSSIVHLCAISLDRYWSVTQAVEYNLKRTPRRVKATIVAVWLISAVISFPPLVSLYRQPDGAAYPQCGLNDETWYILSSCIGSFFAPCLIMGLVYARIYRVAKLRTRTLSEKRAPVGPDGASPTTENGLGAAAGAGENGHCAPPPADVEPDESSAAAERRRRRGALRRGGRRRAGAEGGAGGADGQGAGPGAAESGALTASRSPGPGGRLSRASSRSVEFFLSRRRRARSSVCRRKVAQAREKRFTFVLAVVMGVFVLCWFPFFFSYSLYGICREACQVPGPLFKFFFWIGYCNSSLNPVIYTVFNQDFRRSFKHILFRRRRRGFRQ
Sequence of Dual specificity protein phosphatase 6 (Homo sapiens) (Q16828 whole entry, looked up): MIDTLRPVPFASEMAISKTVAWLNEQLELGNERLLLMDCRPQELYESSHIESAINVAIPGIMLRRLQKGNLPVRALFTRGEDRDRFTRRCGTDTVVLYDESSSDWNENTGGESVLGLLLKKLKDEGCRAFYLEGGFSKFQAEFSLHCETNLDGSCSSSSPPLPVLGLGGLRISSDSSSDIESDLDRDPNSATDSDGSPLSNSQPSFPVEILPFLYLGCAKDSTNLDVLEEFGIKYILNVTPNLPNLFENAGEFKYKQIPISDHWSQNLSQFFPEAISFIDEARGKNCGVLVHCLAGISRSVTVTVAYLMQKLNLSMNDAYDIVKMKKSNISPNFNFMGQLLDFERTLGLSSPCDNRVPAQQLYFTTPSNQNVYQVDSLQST

As a reminder, the inhibition is the relative decrease from the control value, in per cent. Consider `NCC1(CC(=O)O)CCCCC1`, for which the cell count in assay [1] was determined as 645. Also, the inhibition in assay [1] is -5.2% (inactive); in [3] it was -78.6% (inactive); in [5], 1.38% (inactive); in [10], 4.56% (inactive) and -5.83% (inactive); in [11], -3.61% (inactive); in assay [12], 3.7% (inactive). In addition, in assay [2], the inhibition of aggregation was -6.5% (inactive). Moreover, the nuclei count in assay [2] is 100%; in assay [3], 116%. Besides, the figures for the z-score in assay [4] (setting [13]), in assay [4] (setting [14]) and in assay [4] (setting [15]) were -0.493, 0.124 and -0.808, respectively. Besides, in assay [6], the fluorescence slope was -0.493 (inactive). The NADPH fluorescence slope in assay [7] is -3.2e-05 (inactive). The slope in assay [8] is 0.00518 (inactive). In addition, the outcome in [9] was inactive.

In assay [1], `CN1CCN(C(=O)OC2c3nccnc3C(=O)N2c2ccc(Cl)cn2)CC1` (stereo not drawn) yielded a cell count of 563. Moreover, the inhibition is -7.6% (inactive) in assay [1]; -132% (inactive) in assay [3]; 3.45% (inactive) in [5]; 4.29% (inactive) and -9.06% (inactive) in [10]; 15.5% (inactive) in assay [11]; 43.6% (inactive) in [12]. Also, the inhibition of aggregation in assay [2] is -7% (inactive). The nuclei count in [2] came to 109%; in assay [3], 114%. Moreover, the z-score in [4] (setting [13]) was -0.576; in assay [4] (setting [14]), -1.54; in assay [4] (setting [15]) it was 0.116. Also, the fluorescence slope in [6] was -0.501 (inactive). The NADPH fluorescence slope in assay [7] was -7.3e-05 (inactive). For the same compound, the slope in assay [8] was 0.00689 (inactive). In assay [9], the compound was called inactive.

`Clc1ccc(CSC(Cn2ccnc2)c2ccc(Cl)cc2Cl)cc1` (stereo not drawn): the cell count in assay [1] turned out to be 639. The inhibition in assay [1] is 3.8% [at 2 µM, stronger effect = higher value, 0% TNFa-plus-vehicle, 100% no-TNFa wells] (inactive); in [3], -57.9% (inactive); in [5], 10.2% [cells stimulated with TPA for 15 min] (inactive); in [10] it was 31.3% (inactive); in [11], 13.2% (inactive); in [12], 7.53% (inactive). The inhibition of aggregation in assay [2] was -3.9% (inactive). Further, the figures for the nuclei count in assay [2] and in assay [3] were 108% and 120%, respectively. The z-score in [4] (setting [16]) amounted to 0.528; in assay [4] (setting [17]) it was 0.633; in assay [4] (setting [18]) it was 0.478. Moreover, the fluorescence slope in assay [6] was -0.531 (inactive). Also, the NADPH fluorescence slope in assay [7] is -3.2e-05 (inactive). Besides, the slope in [8] was 0.0071 (inactive). In addition, in [9], the outcome was “inactive; toxic [screened at 20 µM (by protocol)]”.

In [1], `Clc1ccc(COC(Cn2ccnc2)c2ccc(Cl)cc2Cl)c(Cl)c1` (stereo not drawn) displayed a cell count of 692. The inhibition in [1] is -0.4% [at 2 µM, stronger effect = higher value, 0% TNFa-plus-vehicle, 100% no-TNFa wells] (inactive); in assay [3], -73.1% (inactive); in assay [5], 31.1% [cells stimulated with TPA for 15 min] (inactive); in assay [10] it was 36.1% (inactive); in assay [11], 15.4% (inactive); in [12], 32.2% (inactive). For the same compound, in assay [3], the nuclei count came out at 144%. Moreover, the z-score in assay [4] (setting [16]) is -0.0883; in [4] (setting [17]), 1.51; in assay [4] (setting [18]), -0.416. Also, the fluorescence slope in assay [6] is -0.515 (inactive). In addition, in assay [7], the NADPH fluorescence slope was -3.4e-05 (inactive). Also, the slope in [8] was 0.00694 (inactive). In assay [9], the outcome was “inactive; toxic [screened at 20 µM (by protocol)]”.

As for `CC(C)C[C@H](NC(=O)[C@@H]1CCCN1C(=O)[C@@H](N)Cc1ccc(O)cc1)C(=O)NCC(N)=O` (H-YPLG-NH2), the cell count in [1] is 621. Besides, the inhibition in [1] was -3.8% (inactive); in assay [3], -65.3% (inactive); in assay [5], 1.48% (inactive); in assay [10] it was -9.78% (inactive); in assay [11] it was 2.09% (inactive); in assay [12] it was 31.8% (inactive). For the same compound, the inhibition of aggregation in [2] was -9.8% (inactive). Besides, the results for the nuclei count in [2] and in assay [3] were 103% and 104%, respectively. The z-score was -0.734 in assay [4] (setting [13]), -0.49 in assay [4] (setting [14]) and -1.27 in assay [4] (setting [15]). Moreover, the fluorescence slope in assay [6] is -0.471 (inactive). The NADPH fluorescence slope in assay [7] is -6.7e-05 (inactive). Besides, the slope in assay [8] was 0.00565 (inactive). In addition, in assay [9], the call was inactive.
